Among the data in PubChem BioAssay (Tox21) are outcome and Potency values, retold here.

A number with no mark means an inactive call. Results filed as inconclusive are left out. Activity calls are given as the source filed them. Unless noted, calls follow the shape of the dose curve; as a rule, active = well fitted curve in the direction sought with a large enough effect in the repeat runs; inconclusive = weak or mixed curves; inactive = no such curve, though single readings can be large; an effect the other way counts as inactive or inconclusive.

Assay [1] in a line: qHTS assay to test for compound auto fluorescence at 535 nm (green) in HEK293 cells (AID 720680).
The nature of assay [2]: qHTS assay to test for compound auto fluorescence at 460 nm (blue) in HEK293 cell free culture (AID 720681). The essentials:
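Blue fluorescence (Ex 405/Em 460 nm, triamterene-equivalent) was read immediately after pin transfer of compound or DMSO into medium (DMEM, 10% FBS) without cells.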
Background: In qHTS, concentration-response curves come from the screen itself.

A short description of assay [3]: qHTS assay to test for compound auto fluorescence at 535 nm (green) in HEK293 cell free culture (AID 720682). The essentials: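 No cells present: wells hold DMEM supplemented with 10% FBS, into which compound or vehicle is pinned. Green emission is then recorded (485 nm excitation, 535 nm emission) and scaled to fluorescein.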
Assay [4] can be described thus: qHTS assay to test for compound auto fluorescence at 590 nm (red) in HEK293 cell free culture (AID 720683). The method in brief:
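Red-channel autofluorescence of compounds in culture medium (DMEM, 10% FBS), no cells, measured at 540/590 nm. Rose Bengal sodium is the reference fluorophore for equivalence.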

The nature of assay [5]: qHTS assay to test for compound auto fluorescence at 590 nm (red) in HepG2 cell free culture (AID 720684). The essentials: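 Steps: dispense MEM/10% FBS medium, no cells; pin compound or DMSO vehicle; read red channel, Ex/Em 540/590 nm. Output given as Rose Bengal sodium equivalents.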
Assay [6] in a line: qHTS assay to test for compound auto fluorescence at 460 nm (blue) in HepG2 cell free culture (AID 720685). The essentials: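 Compound (23 nL) or DMSO pinned into cell-free MEM with 10% FBS; blue fluorescence read at 405/460 nm excitation/emission, expressed as auto-fluorescence equivalency to triamterene.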
A short description of assay [7]: qHTS assay to test for compound auto fluorescence at 535 nm (green) in HepG2 cell free culture (AID 720686).
The nature of assay [8]: qHTS assay to test for compound auto fluorescence at 460 nm (blue) in HepG2 cells (AID 720687). The method in brief: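 Blue-channel autofluorescence (Ex/Em 405/460 nm, triamterene-equivalent) was measured after 1 hr compound exposure at 37 C, 5% CO2. Cells were HepG2, plated overnight at 37 C in MEM plus 10% FBS.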
For assay [9], the target named is Glucocorticoid receptor (Homo sapiens) (UniProt P04150). The assay is described as follows: qHTS assay to identify small molecule agonists of the glucocorticoid receptor (GR) signaling pathway (AID 720691; active = well fitted activation curve with a large enough effect in the signal ratio in the repeat runs, not every such curve was filed as active; the % refers to the signal ratio). The essentials:
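Agonist mode in a HeLa line carrying a GRE-controlled beta-lactamase reporter. Compounds act for 18 h at 37 C before a 2 h room-temperature FRET substrate step and fluorescence reading.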

A short description of assay [10]: qHTS assay to identify small molecule antagonists of the glucocorticoid receptor (GR) signaling pathway - cell viability counter screen (AID 720693). Also: nearly all actives have a fitted effect of over 55% in size.
Assay [11] is described as follows: qHTS assay for identifying genotoxic compounds that show differential cytotoxicity against isogenic chicken DT40 cell lines with known DNA damage response pathways - wild type cell line (AID 743012). Also: nearly all actives have a fitted effect of over 60% in size. Also: potency is read from the fitted curve at half-maximal effect. The method in brief: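 Cells (DT40 wild type, 300/well) are treated with DMSO-dissolved compounds after a ~0.5 h pre-incubation and kept 40 h at 37 C/5% CO2. Viability is then measured by CellTiter-Glo luminescence following 30 min at room temperature.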

Assay [12] can be described thus: qHTS assay for identifying genotoxic compounds that show differential cytotoxicity against isogenic chicken DT40 cell lines with known DNA damage response pathways - Rad54/Ku70 mutant cell line (AID 743015). Also: nearly all actives have a fitted effect of over 60% in size. Also: potency is read from the fitted curve at half-maximal effect.
For assay [13], the target named is Androgen receptor (Homo sapiens) (UniProt P10275). The experiment in a line: qHTS assay to identify small molecule antagonists of the androgen receptor (AR) signaling pathway (AID 743035; active = well fitted inhibition curve with a large enough effect in the signal ratio in the repeat runs, not every such curve was filed as active; the % refers to the signal ratio). The method in brief: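 Antagonism is scored as loss of R1881-driven beta-lactamase reporter expression in HEK293 cells carrying the reporter under a UAS element, after 16 h co-treatment at 37C and a 2 h room-temperature FRET substrate read.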
Chain of Androgen receptor (Homo sapiens) (P10275 whole entry, looked up): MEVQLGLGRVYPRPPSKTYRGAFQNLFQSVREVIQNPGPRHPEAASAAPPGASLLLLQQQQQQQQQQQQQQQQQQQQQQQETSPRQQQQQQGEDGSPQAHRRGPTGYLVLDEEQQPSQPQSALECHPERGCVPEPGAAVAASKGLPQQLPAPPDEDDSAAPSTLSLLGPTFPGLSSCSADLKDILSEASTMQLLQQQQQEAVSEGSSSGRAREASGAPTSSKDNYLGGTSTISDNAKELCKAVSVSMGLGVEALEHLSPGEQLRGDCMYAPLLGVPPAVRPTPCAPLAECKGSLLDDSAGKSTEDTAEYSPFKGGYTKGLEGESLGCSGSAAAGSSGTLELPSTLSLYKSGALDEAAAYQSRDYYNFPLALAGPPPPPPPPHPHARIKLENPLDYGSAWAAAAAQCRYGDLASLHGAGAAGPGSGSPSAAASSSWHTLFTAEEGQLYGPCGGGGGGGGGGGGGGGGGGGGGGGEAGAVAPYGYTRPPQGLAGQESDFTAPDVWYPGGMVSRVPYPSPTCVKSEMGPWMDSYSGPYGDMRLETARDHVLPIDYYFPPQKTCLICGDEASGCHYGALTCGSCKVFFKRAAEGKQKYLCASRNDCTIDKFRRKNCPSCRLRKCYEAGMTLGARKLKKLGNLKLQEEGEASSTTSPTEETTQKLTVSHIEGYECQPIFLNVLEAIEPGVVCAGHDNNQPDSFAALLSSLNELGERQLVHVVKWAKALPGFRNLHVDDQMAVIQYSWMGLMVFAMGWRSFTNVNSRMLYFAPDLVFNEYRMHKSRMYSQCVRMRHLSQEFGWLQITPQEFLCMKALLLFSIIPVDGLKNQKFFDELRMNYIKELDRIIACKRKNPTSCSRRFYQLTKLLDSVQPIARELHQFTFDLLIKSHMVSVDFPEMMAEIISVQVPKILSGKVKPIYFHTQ

Assay [14] has the same target. The experiment in a line: qHTS assay to identify small molecule agonists of the androgen receptor (AR) signaling pathway using the MDA cell line (AID 743040; also: nearly all actives have a fitted effect of over 20% in size). The method in brief:
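Cells plated, 5 h at 37C/0% CO2; compound or DMSO pinned; 16 h at 37C; ONE-Glo added; luminescence measured after 30 min at room temperature. Reporter line: MDA-kb2 with MMTV-luciferase responsive to AR and GR.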

For assay [15] the target is unchanged. The experiment in a line: qHTS assay to identify small molecule antagonists of the androgen receptor (AR) signaling pathway using the MDA cell line (AID 743042; also: nearly all actives have a fitted effect of over 55% in size). The essentials:
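Antagonist mode: compounds plus R1881 agonist added to MDA-kb2 AR-luc cells, incubated 16 h at 37C. Luciferase reporter luminescence quantified, with multiplexed CellTiter-Fluor readout for cell viability.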

A short description of assay [16]: qHTS assay to identify small molecule antagonists of the thyroid receptor (TR) signaling pathway - cell viability counter screen (AID 743064). Also: nearly all actives have a fitted effect of over 50% in size. The method in brief:
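Rat GH3 pituitary tumor cells stably expressing two TR response elements driving luciferase were plated, rested 4 h, then dosed with library compounds and T3 (1 nM final). After 23.5 h at 37 °C, CellTiter-Fluor was added for 30 min and fluorescence recorded.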

Assay [17] is described as follows: qHTS assay to identify small molecule antagonists of the androgen receptor (AR) signaling pathway using the MDA cell line - cell viability counter screen (AID 743041; also: nearly all actives have a fitted effect of over 45% in size). The method in brief:
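Cells were plated at 3,000 per well and left 5 h. Compounds in DMSO were then pinned in, followed by R1881. After 16 h at 37C, CellTiter-Fluor fluorescence gave viability.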

Assay [18] is described as follows: qHTS assay for identifying genotoxic compounds that show differential cytotoxicity against isogenic chicken DT40 cell lines with known DNA damage response pathways - Rev3 mutant cell line (AID 743014). Also: nearly all actives have a fitted effect of over 55% in size.
Assay [19] can be described thus: qHTS assay to identify small molecule antagonists of the androgen receptor (AR) signaling pathway - cell viability counter screen (AID 743033; also: nearly all actives have a fitted effect of over 45% in size).

Chain of Glucocorticoid receptor (Homo sapiens) (P04150 whole entry, looked up): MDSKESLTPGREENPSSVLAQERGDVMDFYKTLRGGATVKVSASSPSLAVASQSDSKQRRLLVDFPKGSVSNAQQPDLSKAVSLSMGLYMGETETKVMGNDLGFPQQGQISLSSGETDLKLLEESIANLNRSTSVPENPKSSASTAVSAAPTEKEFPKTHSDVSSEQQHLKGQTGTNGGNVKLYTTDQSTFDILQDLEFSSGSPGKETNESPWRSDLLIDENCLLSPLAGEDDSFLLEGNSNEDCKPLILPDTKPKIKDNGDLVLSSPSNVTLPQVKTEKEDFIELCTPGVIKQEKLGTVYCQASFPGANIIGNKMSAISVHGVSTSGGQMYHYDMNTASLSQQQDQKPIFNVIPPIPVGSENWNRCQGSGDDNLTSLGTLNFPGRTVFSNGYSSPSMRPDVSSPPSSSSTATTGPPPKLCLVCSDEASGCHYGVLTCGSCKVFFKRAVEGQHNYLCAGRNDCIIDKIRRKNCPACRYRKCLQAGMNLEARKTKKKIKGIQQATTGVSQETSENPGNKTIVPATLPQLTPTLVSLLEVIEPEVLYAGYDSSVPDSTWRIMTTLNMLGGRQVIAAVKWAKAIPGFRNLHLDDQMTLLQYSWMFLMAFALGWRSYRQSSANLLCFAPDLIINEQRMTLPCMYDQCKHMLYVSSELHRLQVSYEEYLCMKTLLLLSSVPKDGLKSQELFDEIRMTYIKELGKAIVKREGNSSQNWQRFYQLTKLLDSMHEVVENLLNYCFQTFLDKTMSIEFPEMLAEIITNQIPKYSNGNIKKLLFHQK

For the molecule `CCOC(=O)[C@H](CCc1ccccc1)N[C@H]1CS[C@H](c2cccs2)CN(CC(=O)O)C1=O`, the call in [1], in [2], in [3], in assay [4], in assay [5] and in assay [6] was inactive. Besides, the molecule was called inactive in [7], in assay [8], in assay [10], in assay [13], in assay [14] and in assay [15]. Moreover, the Potency result in assay [9], in assay [11], in assay [12] and in assay [16] was “inactive” throughout.

Take `CN1C(CCl)Nc2cc(Cl)c(S(N)(=O)=O)cc2S1(=O)=O` (centres undefined): the call in assay [1], in [2], in assay [3], in [4], in [5] and in assay [6] was inactive. Moreover, the molecule was called inactive in assay [7], in assay [8], in assay [10] and in assay [17]. Also, the Potency entry in [9] is “inactive”. The Potency was 26.6 µM (active) in assay [11] and 29.8 µM (active) in [12].

`CC(=O)Nc1ccc(S(=O)(=O)Nc2cc(C)on2)cc1`: the molecule was classed as inactive in assay [1], in [2], in assay [3], in assay [4], in assay [5] and in [6]. Further, the molecule was classed as inactive in [7], in [8], in assay [10], in assay [19] and in [17]. Also, the Potency result in [9], in assay [11], in assay [18], in assay [12] and in [16] was “inactive” in each case.

In the case of `CC1(C)CC(N)CC(C)(C)N1`, the molecule was called inactive in assay [1], in assay [2], in [3], in assay [4], in assay [5] and in assay [6]. For the same molecule, the result in assay [7], in assay [8], in [10], in [19] and in assay [17] was inactive. Besides, the Potency entry in [11], in assay [18], in assay [12] and in [16] was “inactive” throughout.

As to `O=C(c1ccccc1)c1cccc(O)c1`, the molecule was called inactive in assay [1], in [2], in assay [3], in assay [4], in [5] and in assay [6]. Besides, the molecule was called inactive in assay [7], in [8], in assay [10], in [19], in assay [17] and in [15]. Also, the Potency result in [11], in [18], in [12] and in assay [16] was “inactive” each time.

Consider `CCCCCCCCCCCCCC(=O)OCC`, for which the call in assay [1], in assay [2], in [3], in assay [4], in assay [5] and in [6] was inactive. Further, the result in assay [7], in assay [8], in assay [19] and in [17] was inactive. Besides, the Potency entry in assay [9], in assay [11], in assay [18], in assay [12] and in assay [16] was “inactive” in each case.

As to `CCCCCCCCS(=O)(=O)O`, the outcome in assay [1], in [2], in [3], in assay [4], in assay [5] and in assay [6] was inactive. In addition, the call in assay [7], in assay [8], in [19] and in assay [17] was inactive. Besides, the Potency result in assay [11], in [18] and in assay [12] was “inactive” in each case.
